Screens from PubChem.
GPT2 inhibitor: Primary qHTS assay for inhibitors of Glutamate pyruvate transaminase 2 (GPT2); Recombinant GPT2, coupled pyruvate oxidase/HRP Amplex Red fluorescence; AID 1671188, 2021; Alanine aminotransferase 2 (Homo sapiens), Q8TD30; Potency, µM (highest dose often 57.7 µM), actives largely listed as inhibitors; 100,000 tested, 0.25% active; further: nearly all actives have a fitted effect of over 60% in size
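GPT2 10ng/uL, a-KG 250uM, L-Ala 2mM, HEPES pH7.5 + 0.0001% Tween; 30 min RT. Then Amplex mix (PO/HRP/ThPP), 30 min RT dark, fluorescence. AOA 50uM used as positive control.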
HEK cytotox: Cytotoxic Profiling in HEK 293 Cell Line of Diverse Libraries Using Quantitative High-Throughput Screening; HEK 293 viability, ATP luminescence (CellTiter-Glo), 48-72 h; Potency, µM (top dose mostly 115 µM), hits mostly inhibitors; 94,000 tested, 6.6% active; AID 1345083, 2018; further: nearly all actives have a fitted effect of over 60% in size
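Pintool-delivered compounds were incubated with HEK 293 cells (250 cells/well) at 37 degree Celsius for 48 or 72 hr. ATP-dependent luminescence (CellTiter-Glo) then reported remaining viable cells.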
FLuc inh: Firefly luciferase inhibition profiling of diverse chemical library using quantitative high-throughput screening; Luciferin 4-monooxygenase (Photinus pyralis), P08659; purified P. pyralis luciferase, luminescence, biochemical; Potency, µM (doses to about 115 µM), usual class: inhibitors; 76,000 tested, 2.5% active; AID 1347043, 2019; further: nearly all actives have a fitted effect of over 65% in size
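Purified 10nM P. pyralis luciferase with 10uM D-luciferin and 10uM ATP in 50mM Tris acetate pH 7.5, 10mM Mg acetate, 0.01% Tween-20, 0.05% BSA. qHTS titration; luminescence read by CCD imager.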
NIH3T3 tox: Cytotoxic Profiling in NIH 3T3 Cell Line of Diverse Libraries Using Quantitative High-Throughput Screening; NIH 3T3 viability, CellTiter-Glo ATP luminescence, 48-72 h; Potency, µM (doses to about 96.7 µM), usual class: inhibitors; 94,000 tested, 4.3% active; further: nearly all actives have a fitted effect of over 55% in size
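Cells were seeded at 400 per well, treated with pin-transferred compound, and kept 48 or 72 hr at 37 °C before CellTiter-Glo addition and luminescence imaging of cellular ATP.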
NPR1 antag: Natriuretic polypeptide receptor (hNpr1) antagonism - Primary qHTS. HEK293 hNpr1 GloSensor cGMP, ANP-stimulated luminescence. Potency, µM (doses to about 46.3 µM), actives largely listed as inhibitors. 76,000 tested, 1.6% active. AID 1347048, 2019; calls by dose curve; further: nearly all actives have a fitted effect of over 60% in size
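HEK293 cells stably expressing human Npr1 and cGMP GloSensor pGS-40F, loaded 2 h with 2% GloSensor reagent, given compound 30 min at room temperature. Luminescence read before and 20 min after 0.1 nM hNppA.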
Hits are given with their value; [ ] = another dose, or the depositor's remark. Only some compounds are listed: those with a hit (about 10% of all), similar ones and a draw of the others. Unless noted, the call rests on the fitted dose curve; in most records, active means well fitted curve in the direction sought with a large enough effect; inconclusive means small, poorly fitted or top-dose-only effect, or another doubt; inactive means no such curve, though single readings can be large; an effect the other way counts as inactive or inconclusive.

`O=C(NC[C@H]1Cn2c(-c3ccc4c(c3)OCO4)cnc2CO1)c1ccc2c(c1)OCO2` gave GPT2 inhibitor inactive, HEK cytotox 63µM, FLuc inh inconclusive, NIH3T3 tox 28µM and NPR1 antag inactive.
Screening CC(=O)N1CCC(N2CC[C@H](c3nc4ncccc4[nH]3)C2)CC1 returned GPT2 inhibitor inactive, HEK cytotox inactive, FLuc inh inactive, NIH3T3 tox inactive and NPR1 antag inactive.
For CC1=C[C@@H](CNC(=O)c2cnccn2)[C@H](C(C)C)C[C@H]1Cc1nc2ccc(F)cc2[nH]1 the results were GPT2 inhibitor inactive, HEK cytotox 71µM, FLuc inh inactive, NIH3T3 tox 112µM and NPR1 antag inconclusive.
CCCN(C)c1nccnc1OC1CCN(C(=O)C2CC2)C1 (stereo not given) was read as GPT2 inhibitor inactive, HEK cytotox inactive, FLuc inh 39.8µM, NIH3T3 tox inconclusive and NPR1 antag inactive.
For Cc1cc(C(=O)N[C@H]2[C@H](O)[C@H](O)C[C@@H]2c2ccccc2)c(C(F)(F)F)o1 the results were GPT2 inhibitor inactive, HEK cytotox inactive, FLuc inh inactive, NIH3T3 tox inactive and NPR1 antag inactive.
`COc1cccc(CNC(=O)C2CN(C3CCCC3)C(=O)N2)c1` (stereo not given) gave GPT2 inhibitor inactive, HEK cytotox inactive and NIH3T3 tox inactive.
`Cn1ncc2c(C(=O)Nc3ccc(F)cc3)cc(-c3ccccc3C(F)(F)F)nc21` gave HEK cytotox 28µM and NIH3T3 tox inconclusive.
`CCCN(C)c1nccnc1OC1CCN(C(=O)C2CCOCC2)C1` (stereo not given) gave GPT2 inhibitor inactive, HEK cytotox inactive, FLuc inh 39.8µM, NIH3T3 tox inactive and NPR1 antag inactive.
Screening OCC1(CN2CCCC2)CCN(Cc2cc(F)cc(F)c2)CC1 returned GPT2 inhibitor inactive, HEK cytotox inactive, FLuc inh inactive, NIH3T3 tox inactive and NPR1 antag inactive.
`Cn1cc(-c2cnc(Nc3cncnc3)c3c2CCO3)cn1` gave GPT2 inhibitor inactive, HEK cytotox inactive, FLuc inh inactive, NIH3T3 tox 100µM and NPR1 antag inactive.
`COc1cccc(-c2cccc(C(=O)N3CCCC3C(=O)NC3CC3)c2)c1` (stereo not given) gave GPT2 inhibitor inactive, HEK cytotox inconclusive and NIH3T3 tox inactive.
O=C([C@@H]1CCCN1c1nccc(Nc2ccccc2Cl)n1)N1CCC(c2ccccc2)CC1 was read as GPT2 inhibitor inactive, HEK cytotox 22.4µM and NIH3T3 tox 35.5µM.
`CC1=C[C@@H](CNC(=O)c2ccccc2)[C@H](C(C)C)C[C@H]1Cc1nc2ccccc2n1C` gave GPT2 inhibitor inactive, HEK cytotox 25.1µM, FLuc inh inactive, NIH3T3 tox 31.6µM and NPR1 antag inconclusive.
COc1ccccc1Nc1ccnc(N2CCCC(C(=O)NCC3CC3)C2)n1 (stereo not given) was read as GPT2 inhibitor inactive, HEK cytotox inconclusive and NIH3T3 tox 35.5µM.
`CC1(CNc2ccccc2)COc2ccc(C(=O)NCCOc3ccccc3)cc2N1` (stereo not given) gave GPT2 inhibitor inactive, HEK cytotox 40µM, FLuc inh inconclusive, NIH3T3 tox 32µM and NPR1 antag inconclusive.
Screening COc1ccc(Cl)cc1-c1ccc2c(c1)C(=O)N1CC[C@H](N)C[C@H]1C(=O)N2 returned GPT2 inhibitor inactive, HEK cytotox 25µM, FLuc inh inactive, NIH3T3 tox 32µM and NPR1 antag inactive.
Screening O=C1Nc2ccccc2C12CN([S+](=O)([O-])c1cccc(C(F)(F)F)c1)C2 returned GPT2 inhibitor inactive, HEK cytotox inactive and NIH3T3 tox inconclusive.
`Cc1cc(NC(=O)c2ccc3c(c2)OCCN(C2CCC2)C3)ccc1F` gave GPT2 inhibitor inactive, HEK cytotox inconclusive, FLuc inh 22.4µM, NIH3T3 tox inconclusive and NPR1 antag inactive.
CCCc1ccc2oc(C(=O)N(C)Cc3snnc3C)c(C)c2c1 was read as GPT2 inhibitor inactive[11.5 µM], HEK cytotox 40µM, FLuc inh inconclusive, NIH3T3 tox inconclusive and NPR1 antag inactive.
For O=C1Nc2ccccc2CN(Cc2ccccc2)C12CCNC2 (stereo not given) the results were GPT2 inhibitor inactive, HEK cytotox inconclusive and NIH3T3 tox 89µM.
Screening Cc1ccc(C(=O)NCCNC(=O)c2cccc(-c3ncccc3C#N)c2)cc1 returned GPT2 inhibitor inactive, HEK cytotox inactive and NIH3T3 tox inactive.
Cn1cc(CN2C[C@@H]3OCC(=O)N[C@@H]3C2)c2ccccc21 was read as GPT2 inhibitor inactive, HEK cytotox inconclusive, FLuc inh inactive, NIH3T3 tox 112µM and NPR1 antag inactive.
`CCCNC(=O)CCc1ccc2c(c1)CN(C(=O)NCC)CCO2` gave GPT2 inhibitor inactive, HEK cytotox inactive, FLuc inh inactive, NIH3T3 tox inactive and NPR1 antag inactive.
`COCCCNC(=O)C1CCCN(c2nccc(Nc3ccccc3OC)n2)C1` (stereo not given) gave GPT2 inhibitor inactive, HEK cytotox inactive and NIH3T3 tox inactive.
Screening CC(NC(=O)Cc1cc(F)cc(F)c1)C(=O)NC1C(=O)N(C)c2ccccc2-c2ccccc21 (stereo not given) returned GPT2 inhibitor inactive.
`COc1cccc(Nc2cccc(CN3CCCC(C)(NC(C)=O)C3)c2)c1` (stereo not given) gave GPT2 inhibitor inactive, HEK cytotox inconclusive, FLuc inh inactive, NIH3T3 tox inconclusive and NPR1 antag inactive.
Screening O=C(Cn1cccc1-c1nc(-c2ccccc2)no1)Nc1ccc(F)cc1 returned GPT2 inhibitor inconclusive, HEK cytotox inconclusive, FLuc inh inactive, NIH3T3 tox inactive and NPR1 antag inactive.
For Cn1cc(CN2CCN(c3cnccn3)CC2)c(-c2ccc(C3CCCCC3)cc2)n1 the results were GPT2 inhibitor inactive, HEK cytotox 25.1µM, FLuc inh 22.4µM, NIH3T3 tox 79.4µM and NPR1 antag inactive.
For O=C1CO[C@H]2CCN(Cc3cccc(OC(F)(F)F)c3)CC[C@@H]2N1Cc1ccccc1 the results were GPT2 inhibitor inactive, HEK cytotox 50.1µM, FLuc inh inactive, NIH3T3 tox inconclusive and NPR1 antag inactive.
